PubChem BioAssay (EPA / NIEHS)
Calls of active or inactive are those of the source. Rule for the calls: active = hit-call score of the fitted dose curve at least 0.9, where 1 is the maximum; inactive = score below 0.9.

Test: CCTE_Simmons_MITO_basal_resp_rate: CCTE's HepG2 Seahorse XF Respirometric Screening Assay at Basal Respiratory State, Simmons Lab (AID 2284001)
Details: actives raise or lower the signal
Method: CCTE_Simmons_MITO is cell-based, respirometric assay using HepG2 cells and a Seahorse XF Analyzer to measure oxygen consumption rates over four temporal phases spanning a total of 72 minutes: pre-injection (pre-treatment), basal (following test compound injection), maximal (following FCCP uncoupler injection), and inhibited (following rotenone/antimycin A injection)CCTE_Simmons_MITO_basal_resp_rate is one of 4 assay components calculated from the CCTE_Simmons_MITO assay. It is designed to make measurements of basal respiration using a form of respirometric reporter, as detected with […] signals by Seahorse XF96 technology. Data from the assay component CCTE_Simmons_MITO_basal_resp_rate was analyzed at the endpoint, CCTE_Simmons_MITO_basal_resp_rate_OCR, with bidirectional fitting relative to DMSO as the negative control and baseline of activity. Using a type of respirometric reporter, measures of basal respiration for gain or loss-of-signal activity can be used to understand cellular oxygen consumption as it relates to cellular respiration. To generalize the intended target to other relatable targets, this assay endpoint is annotated to the mitochondria intended target family, where the subfamily is respiration.
Test chemicals were administered as a titrated series of 7 concentrations from 125 nM up to 100 uM [final] prior to kinetic endpoint detection at 6 minute intervals [3 min mix followed by 3 minutes measure] for 72 minutes. Three biological replicates of technical singles were run for every chemical concentration tested. Dimethylsulfoxide [DMSO] was used as the vehicle control. The electron transport chain inhibitor fenpyroximate was used as the positive control for decreased basal respiration and was administered as a titrated series of 6 concentrations from 250 nM up to 2.75 uM [final] with technical triplicates for the top concentration only. The uncoupler 2,4-dintirophenol was used as the positive control for increased basal respiration and was administered as a titrated series of 6 concentrations from 938 nM up to 40 uM [final] with technical triplicates for the top concentration only. A Seahorse XF Analzyer is required to measure the response.

Row | Compound | outcome | AC50
1 | CC(C)N1C(=O)N(c2ccccc2)CSC1=NC(C)(C)C | inactive | –
2 | Cn1c(-c2ccccc2)cc(-c2ccccc2)[n+]1C | – | 41.9 µM (active)
3 | CCOP(=S)(OCC)Oc1nc(Cl)n(C(C)C)n1 | – | 29.3 µM (active)
4 | Cc1c(COC(=O)[C@@H]2[C@H](/C=C(\Cl)C(F)(F)F)C2(C)C)cccc1-c1ccccc1 | inactive | –
5 | CC(C)=CC1C(C(=O)OCc2coc(Cc3ccccc3)c2)C1(C)C (configuration not stated) | inactive | –
6 | CO/N=C(/C1=NOCCO1)c1ccccc1Oc1ncnc(Oc2ccccc2Cl)c1F | – | 6.74 µM (active)
7 | O=C1C2CC=CCC2C(=O)N1SC(Cl)(Cl)Cl (configuration not stated) | – | 59.9 µM (active)
8 | CCCCC(O)(Cn1cncn1)c1ccc(Cl)cc1Cl (configuration not stated) | – | 41 µM (active)
9 | CC1(C)C(C=C(Cl)Cl)C1C(=O)OC(C#N)c1cccc(Oc2ccccc2)c1 (configuration not stated) | inactive | –
10 | COCC(=O)N(c1c(C)cccc1C)C(C)C(=O)OC (configuration not stated) | – | 36.2 µM (active)
11 | CCN(CC)C(=O)C(C)Oc1cccc2ccccc12 (configuration not stated) | inactive | –
12 | CCOP(=O)(OCC)Oc1nc(Cl)c(Cl)cc1Cl | – | 29.6 µM (active)
13 | COCC(C)N(C(=O)CCl)c1c(C)csc1C (configuration not stated) | – | 55.3 µM (active)
14 | CCN(CC)c1nc(C)cc(OP(=S)(OC)OC)n1 | inactive | –
15 | CC(C)(C)C(=O)C(Oc1ccc(Cl)cc1)n1cncn1 (configuration not stated) | – | 40.6 µM (active)
16 | COc1ccc(-c2ccccc2)cc1NNC(=O)OC(C)C | inactive | –
17 | Cc1ccc(N=CN(C)C=Nc2ccc(C)cc2C)c(C)c1 | inactive | –
18 | Nc1c(Cl)c(F)nc(OCC(=O)O)c1Cl | inactive | –
19 | CCSC(=O)N1CCCCCC1 | inactive | –
20 | CCCCC(C#N)(Cn1cncn1)c1ccc(Cl)cc1 (configuration not stated) | inactive | –
21 | CCNP(=S)(OC)O/C(C)=C/C(=O)OC(C)C (configuration not stated) | – | 37.9 µM (active)
22 | N#Cc1c[nH]cc1-c1cccc2c1OC(F)(F)O2 | – | 77.1 µM (active)
